From PubChem BioAssay (NCATS)
Results filed as inconclusive are left out. Active and inactive are the calls of the source. Unless noted, calls follow the shape of the dose curve; as a rule, active = well fitted curve in the direction sought with a large enough effect; inconclusive = small, poorly fitted or top-dose-only effect, or another doubt; inactive = no such curve, though single readings can be large; an effect the other way counts as inactive or inconclusive.

These compounds were tested against 3',5'-cyclic-AMP phosphodiesterase 4B (Homo sapiens) (UniProt Q07343) (assay: qHTS Assay for Inhibitors of PDE-IV (AID 607; active = well fitted activation curve with a large enough effect in the main read-out, with a control signal flat, not every such curve was filed as active; also: % of control where 0% means no effect)). Settings: HEK293 ACTOne CNG channel cells, membrane potential fluorescence; series mostly up to 22.9 µM; activation (PDE inhibition): at the top concentration.
3',5'-cyclic-AMP phosphodiesterase 4B (Homo sapiens), sequence (Q07343 whole entry, looked up): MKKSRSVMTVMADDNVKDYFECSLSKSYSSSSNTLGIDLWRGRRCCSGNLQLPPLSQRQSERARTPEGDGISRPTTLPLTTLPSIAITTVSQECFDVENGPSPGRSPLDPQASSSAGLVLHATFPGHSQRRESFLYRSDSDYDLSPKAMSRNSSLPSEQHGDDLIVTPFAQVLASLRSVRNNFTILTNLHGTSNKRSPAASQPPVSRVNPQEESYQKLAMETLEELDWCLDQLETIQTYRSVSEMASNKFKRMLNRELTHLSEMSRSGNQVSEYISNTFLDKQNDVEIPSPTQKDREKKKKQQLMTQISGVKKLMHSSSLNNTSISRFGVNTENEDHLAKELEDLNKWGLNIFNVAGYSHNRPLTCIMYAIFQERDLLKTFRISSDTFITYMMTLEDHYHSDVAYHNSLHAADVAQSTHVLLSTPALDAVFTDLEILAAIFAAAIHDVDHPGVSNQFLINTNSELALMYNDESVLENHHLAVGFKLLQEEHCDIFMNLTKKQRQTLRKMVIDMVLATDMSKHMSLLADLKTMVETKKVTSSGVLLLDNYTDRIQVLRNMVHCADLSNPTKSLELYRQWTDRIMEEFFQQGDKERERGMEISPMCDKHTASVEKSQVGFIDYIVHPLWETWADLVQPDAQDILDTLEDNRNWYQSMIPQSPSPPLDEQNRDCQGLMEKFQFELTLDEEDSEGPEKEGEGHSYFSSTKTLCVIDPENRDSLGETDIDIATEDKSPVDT
Procedure, shortened: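 The readout is membrane depolarisation from a cAMP-sensing CNG channel, detected with a potential dye at ex 535/em 590. Cells were HEK293-derived (endogenous PDE-IV) at 1000 cells/well, titrated up to 22.9 uM final.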

Compound | activation (PDE inhibition)
O=C(O)CC(CC(=O)O)n1cccc1 | 2.64% (inactive)
CC(C)(CN)CN | 3.01% (inactive)
O=C(O)NCC1CCCCC1 (tested in a mixture with another compound) | 7.64% (inactive)
O=C(O)CCC(=O)c1ccc2ccc3cccc4ccc1c2c34 | 15.5% (inactive)
O=C(O)c1cc2ccccc2c(S(=O)(=O)O)c1O | 10.6% (inactive)
CCCCN1CSC(=S)N(Cc2ccccc2)C1 | 4.2% (inactive)
COCCn1c(=O)c(-c2cc(F)cc(F)c2)nc2cnc(Oc3ccccc3)nc21 | 21.2% (inactive)
S=C(Nc1ccc2cn[nH]c2c1)Nc1ccc2cn[nH]c2c1 | -11.8% (inactive)
CC(C)NC1(C(N)=O)CCN(Cc2ccccc2)CC1 | -8.23% (inactive)
O=C1/C(=C/c2cccnc2)SC(=S)N1Cc1ccco1 | -6.75% (inactive)
COc1ccc(-c2cc([C@H](O)[C@@H]3CCCCN3)c3ccccc3n2)cc1 | 5.49% (inactive)
NCCCc1c(-c2ccccc2)nc(N)[nH]c1=O | 7.12% (inactive)
c1ccc2c(CN3CCN(Cc4c[nH]c5ccccc45)CC3)c[nH]c2c1 | -3.92% (inactive)
Cc1cnc(CNc2nc(-c3cccnc3)nc3ccccc23)cn1 | 11.6% (inactive)
c1ccc2c(c1)nnn2CN1CCOCC1 | 10.1% (inactive)
CC[C@H](C(=O)c1cccs1)C(O)(C(F)(F)F)C(F)(F)F | 1.26% (inactive)
N=C(N)SCc1ccc(Cl)cc1Cl (tested in a mixture with another compound) | -3.04% (inactive)
O=C(O)C1(C(=O)O)CCN(S(=O)(=O)c2ccccc2)CC1 | -3.22% (inactive)
CN(C)CCNc1nc2c(c(=O)n(C)c(=O)n2C)n1C | 1.84% (inactive)
COc1ccc(OC)c(-c2cc(C(=O)O)c3cc4ccccc4cc3n2)c1 | -7.58% (inactive)

Compound | activation (PDE inhibition)
CN=C(N)/N=C(\N)Nc1cc2ccccc2c2ccccc12 | -11.2% (inactive)
Oc1ccc2ccccc2c1CN(Cc1c(O)ccc2ccccc12)C1CCCCC1 | -1.39% (inactive)
CN(C)C(=O)c1ccc(-c2nc(Nc3ccncc3)c3ccccc3n2)cc1 | 13% (inactive)
c1ccc(C(CCN2CC3CCC(CC3)C2)c2ccccc2)cc1 | 28.1% (inactive)
Cc1cn([C@H]2C[C@H](O)[C@@H](COC(N)=O)O2)c(=O)[nH]c1=O | -1.2% (inactive)
C[C@]12CC[C@H]3c4ccc(O)cc4CC[C@@H]3[C@H]1C/C(=N/O)[C@H]2O | 4.27% (inactive)
CCOC(=O)C1=C(C)NC(=O)N[C@@H]1c1coc2cc(C)cc(C)c2c1=O | 5.67% (inactive)
N/C(CC/C(N)=N/O)=N\O | 5.61% (inactive)
c1ccc2sc(SCCSc3nc4ccccc4s3)nc2c1 | 10.3% (inactive)
O=C(O)[C@@H](c1ccccc1)[C@@H](C(=O)O)c1ccccc1 | -9.42% (inactive)
O=C(O)c1nn(-c2ccccc2-c2n[nH]c(=O)[nH]c2=O)c(=O)[nH]c1=O | 2.7% (inactive)
NNC(=O)c1ccc[n+](CCc2ccccc2)c1 | -0.135% (inactive)
CN(Cc1cc(Cl)cc(Cl)c1O)Cc1c(O)ccc2ccccc12 | -10.7% (inactive)
NS(=O)(=O)c1cc2c(cc1Cl)=NC(CCC(=O)O)=NS=2(=O)O | -7.6% (inactive)
CC[C@H]1CN(C)[C@H]2Cc3c([nH]c4ccccc34)C(=O)C[C@H]1[C@H]2C(=O)OC | -8.53% (inactive)
O=C(O)[C@@H]1[C@@H](C(=O)O)[C@]23C[C@@]2(C(=O)O)[C@]2(C(=O)O)CCC3=C3CCCC312 | -6.64% (inactive)
CCCn1cnc2c(SCc3ccc(Cl)cc3)nc(N)nc21 | 15.2% (inactive)
Clc1cc2c(c(CSC3=NCN(CC4CC4)CN3)c1)OCOC2 | 7.63% (inactive)
CCOC(=S)SCC(=O)O | 3.17% (inactive)
C[N+](C)(N)CCC[N+](C)(C)N | 4.15% (inactive)

What follows are compounds tested against Cytochrome P450 3A4 (Homo sapiens) (UniProt P08684) (assay: qHTS Assay for Activators of Cytochrome P450 3A4 (AID 885; also: nearly all actives have a fitted effect of over 65% in size)). Settings: recombinant CYP3A4, Luciferin-PPXE luminescence, 60 min; series mostly up to 11.4 µM; activity change, positive = activation: at the top concentration.
Cytochrome P450 3A4 (Homo sapiens), sequence (P08684 whole entry, looked up): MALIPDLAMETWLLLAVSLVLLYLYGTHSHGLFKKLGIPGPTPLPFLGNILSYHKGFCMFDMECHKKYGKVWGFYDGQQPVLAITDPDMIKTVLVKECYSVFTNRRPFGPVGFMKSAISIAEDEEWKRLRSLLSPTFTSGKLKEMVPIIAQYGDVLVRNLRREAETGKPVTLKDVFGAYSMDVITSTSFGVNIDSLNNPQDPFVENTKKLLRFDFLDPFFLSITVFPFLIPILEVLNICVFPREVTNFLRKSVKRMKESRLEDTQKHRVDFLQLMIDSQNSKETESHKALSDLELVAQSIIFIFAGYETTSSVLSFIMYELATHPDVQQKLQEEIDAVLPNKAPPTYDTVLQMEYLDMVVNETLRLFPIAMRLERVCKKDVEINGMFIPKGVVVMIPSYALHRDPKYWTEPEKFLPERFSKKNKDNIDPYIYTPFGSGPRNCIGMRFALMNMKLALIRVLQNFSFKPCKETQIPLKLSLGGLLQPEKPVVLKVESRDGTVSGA
Procedure, shortened: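 Activators are scored by enhanced luminescence from CYP3A4 conversion of luciferin-PPXE (25uM, equal to KM) to luciferin, after 60 min at RT with an NADPH-regenerating system.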

Compound | activity change, positive = activation
CCCCN1CSC(=S)N(Cc2ccccc2)C1 | -56.6% (inactive)
COCCn1c(=O)c(-c2cc(F)cc(F)c2)nc2cnc(Oc3ccccc3)nc21 | -55.7% [at 57.1 µM] (inactive)
O=C1/C(=C/c2cccnc2)SC(=S)N1Cc1ccco1 | -60.2% (inactive)
Cc1cnc(CNc2nc(-c3cccnc3)nc3ccccc23)cn1 | -91.7% [at 57.1 µM] (inactive)
CN(C)C(=O)c1ccc(-c2nc(Nc3ccncc3)c3ccccc3n2)cc1 | -62.7% [at 57.1 µM] (inactive)
CCOC(=O)C1=C(C)NC(=O)N[C@@H]1c1coc2cc(C)cc(C)c2c1=O | -55.1% (inactive)
CCCn1cnc2c(SCc3ccc(Cl)cc3)nc(N)nc21 | -32.7% (inactive)

Each compound was assayed against Cytochrome P450 2D6 (Homo sapiens) (UniProt P10635) (assay: qHTS Assay for Inhibitors and Substrates of Cytochrome P450 2D6 (AID 891; also: nearly all actives have a fitted effect of over 60% in size; also: potency is read from the fitted curve at half-maximal effect;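 as to activity change, negative = inhibition: luciferin methyl ether substrate demethylated by CYP2D6 with NADPH regeneration; % is scaled to controls: 0 for no effect and ±100 for the full control effect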)). Settings: recombinant CYP2D6, luciferin-ME EGE luminescence; series mostly up to 11.4 µM; activity change, negative = inhibition: at the top concentration.
Cytochrome P450 2D6 (Homo sapiens), sequence (P10635 whole entry, looked up): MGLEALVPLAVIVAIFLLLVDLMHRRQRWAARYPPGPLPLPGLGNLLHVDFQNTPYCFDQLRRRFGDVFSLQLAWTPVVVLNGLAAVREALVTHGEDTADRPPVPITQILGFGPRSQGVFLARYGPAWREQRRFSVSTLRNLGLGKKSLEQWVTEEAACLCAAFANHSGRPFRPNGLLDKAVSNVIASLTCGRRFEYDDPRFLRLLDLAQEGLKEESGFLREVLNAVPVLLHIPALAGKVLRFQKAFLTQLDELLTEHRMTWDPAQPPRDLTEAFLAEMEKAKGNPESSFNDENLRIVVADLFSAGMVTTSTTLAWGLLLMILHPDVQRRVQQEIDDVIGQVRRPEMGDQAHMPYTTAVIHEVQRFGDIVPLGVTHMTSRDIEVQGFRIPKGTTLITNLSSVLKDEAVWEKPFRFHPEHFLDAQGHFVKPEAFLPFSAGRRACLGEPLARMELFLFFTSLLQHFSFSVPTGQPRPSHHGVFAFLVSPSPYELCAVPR
Procedure, shortened: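 Luminescent read-out of luciferin formed by 5 nM human CYP2D6 demethylating 30 uM Luciferin-ME EGE (Km level) over 60 min at room temperature after NADPH regeneration addition. Data normalized to full inhibition by 1.43 uM quinidine.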

Compound | activity change, negative = inhibition | Potency
O=C(O)CC(CC(=O)O)n1cccc1 | -1.51% (inactive) | 
CC(C)(CN)CN | 22.6% (inactive) | 
O=C(O)NCC1CCCCC1 (tested in a mixture with another compound) |  | 3.98 µM (active)
O=C(O)CCC(=O)c1ccc2ccc3cccc4ccc1c2c34 | 41% (inactive) | 
O=C(O)c1cc2ccccc2c(S(=O)(=O)O)c1O | 22% (inactive) | 
S=C(Nc1ccc2cn[nH]c2c1)Nc1ccc2cn[nH]c2c1 |  | 2 µM (active)
CC(C)NC1(C(N)=O)CCN(Cc2ccccc2)CC1 |  | 0.631 µM (active)
COc1ccc(-c2cc([C@H](O)[C@@H]3CCCCN3)c3ccccc3n2)cc1 |  | 3.16 µM (active)
NCCCc1c(-c2ccccc2)nc(N)[nH]c1=O | 25.7% (inactive) | 
c1ccc2c(CN3CCN(Cc4c[nH]c5ccccc45)CC3)c[nH]c2c1 |  | 2.51 µM (active)
c1ccc2c(c1)nnn2CN1CCOCC1 | -1.14% (inactive) | 
CC[C@H](C(=O)c1cccs1)C(O)(C(F)(F)F)C(F)(F)F |  | 3.16 µM (active)
N=C(N)SCc1ccc(Cl)cc1Cl (tested in a mixture with another compound) |  | 3.16 µM (active)
O=C(O)C1(C(=O)O)CCN(S(=O)(=O)c2ccccc2)CC1 | 14.7% (inactive) | 
CN(C)CCNc1nc2c(c(=O)n(C)c(=O)n2C)n1C | 23.8% (inactive) | 
COc1ccc(OC)c(-c2cc(C(=O)O)c3cc4ccccc4cc3n2)c1 |  | 3.98 µM (active)
CN=C(N)/N=C(\N)Nc1cc2ccccc2c2ccccc12 |  | 1.58 µM (active)

Compound | activity change, negative = inhibition | Potency
Oc1ccc2ccccc2c1CN(Cc1c(O)ccc2ccccc12)C1CCCCC1 |  | 0.631 µM (active)
c1ccc(C(CCN2CC3CCC(CC3)C2)c2ccccc2)cc1 |  | 0.794 µM (active)
Cc1cn([C@H]2C[C@H](O)[C@@H](COC(N)=O)O2)c(=O)[nH]c1=O | 21.2% (inactive) | 
C[C@]12CC[C@H]3c4ccc(O)cc4CC[C@@H]3[C@H]1C/C(=N/O)[C@H]2O | 28.1% (inactive) | 
N/C(CC/C(N)=N/O)=N\O | 28.7% (inactive) | 
c1ccc2sc(SCCSc3nc4ccccc4s3)nc2c1 | 29.9% (inactive) | 
O=C(O)[C@@H](c1ccccc1)[C@@H](C(=O)O)c1ccccc1 | 21.5% (inactive) | 
O=C(O)c1nn(-c2ccccc2-c2n[nH]c(=O)[nH]c2=O)c(=O)[nH]c1=O | 24.4% (inactive) | 
NNC(=O)c1ccc[n+](CCc2ccccc2)c1 |  | 2 µM (active)
CN(Cc1cc(Cl)cc(Cl)c1O)Cc1c(O)ccc2ccccc12 |  | 1.26 µM (active)
NS(=O)(=O)c1cc2c(cc1Cl)=NC(CCC(=O)O)=NS=2(=O)O | 22.4% (inactive) | 
CC[C@H]1CN(C)[C@H]2Cc3c([nH]c4ccccc34)C(=O)C[C@H]1[C@H]2C(=O)OC | 24.3% (inactive) | 
O=C(O)[C@@H]1[C@@H](C(=O)O)[C@]23C[C@@]2(C(=O)O)[C@]2(C(=O)O)CCC3=C3CCCC312 | 29.7% (inactive) | 
Clc1cc2c(c(CSC3=NCN(CC4CC4)CN3)c1)OCOC2 |  | 0.199 µM (active)
CCOC(=S)SCC(=O)O | 26.5% (inactive) | 
C[N+](C)(N)CCC[N+](C)(C)N | 23.7% (inactive) | 
